In the supplement of paper PMC10981050:
“And” between values parts separate entries of the source, which are not always exact repeats. Equal values may be shown once. Where a name gives a salt, the structure may show the parent alone.

How the values were obtained:
Experiment in all cases: cell viability relative to vehicle control; higher = less cytotoxic
Settings in all cases: 10 µM
[1] = system: K562
Outline: (§1)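 Four leukaemia lines, as CRISPR-edited mutant clones and isogenic wild-type clones, were tested against Selleck bioactive, kinase and epigenetic probe libraries after removal of identity-inconsistent compounds. Cells were exposed to a single 10 µM dose for 48 h, and CellTiter-Glo luminescence was then read. Viability was calculated relative to the on-plate vehicle control.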

[2] = system: MARIMO
Outline: as §1

[3] = system: MOLM14
Outline: as §1

[4] = system: OCI-AML2
Outline: as §1

Structure (SMILES) | cell viability ([1]; SRSF2 genotype: SRSF2 P95H/wt) | cell viability ([1]; SRSF2 genotype: SRSF2 wt/wt) | cell viability ([2]; SRSF2 genotype: SRSF2 P95H/wt) | cell viability ([2]; SRSF2 genotype: SRSF2 wt/wt) | cell viability ([3]; SRSF2 genotype: SRSF2 P95H/wt) | cell viability ([3]; SRSF2 genotype: SRSF2 wt/wt) | cell viability ([4]; SRSF2 genotype: P95H/wt) | cell viability ([4]; SRSF2 genotype: wt/wt)
Cc1cc(NS(=O)(=O)c2ccc(N)cc2)no1 [Sulfamethoxazole sodium] | 107% and 94.7% | 100% | 101% | 110% | 102% | 104% | 93.1% | 109%
Cn1ccnc1S [Methimazole (Tapazole, Northyx)] | 101% and 94.7% | 95.5% | 99.3% | 99.8% | 97.7% | 97.6% | 93.2% | 100%
O=S(=O)(c1ccccc1)N(CC(F)(F)F)c1ccc(C(O)(C(F)(F)F)C(F)(F)F)cc1 | 74.6% and 72.6% | 72.3% | 67.8% | 70.4% | 62.3% | 65.2% | 67.5% | 70.7%
CCC1(c2ccccc2)C(=O)NCNC1=O [Primidone (Mysoline)] | 113% and 104% | 107% | 106% | 114% | 102% | 107% | 98% | 110%
CC[C@H]1OC(=O)[C@H](C)[C@@H](O[C@H]2C[C@@](C)(OC)[C@@H](O)[C@H](C)O2)[C@H](C)[C@@H](O[C@@H]2O[C@H](C)C[C@H](N(C)C)[C@H]2O)[C@](C)(O)C[C@@H](C)C(=O)[C@H](C)[C@@H](O)[C@]1(C)O [Erythromycin thiocyanate] | 97.3% and 94.2% | 94.6% | 82.7% | 91.9% | 87.9% | 89.1% | 87% | 90.1%
Clc1ccc(C(c2ccccc2Cl)C(Cl)Cl)cc1 (stereo not drawn) [Mitotane] | 91.2% and 89.1% | 87.6% | 83% | 106% | 90.8% | 84.8% | 93.7% | 107%
COc1ccc2c(c1)c(C1=C(c3c[nH]c4ccccc34)C(=O)NC1=O)cn2CCCN(C)C | 84.2% and 80.9% | 74.5% | 69.8% | 85.8% | 30.9% | 25.9% | 31.8% | 49.9%
O=C1c2c(O)cc(O)cc2O[C@H](c2cc(O)c(O)c(O)c2)[C@H]1O [Dihydromyricetin (Ampeloptin)] | 111% and 107% | 114% | 112% | 110% | 110% | 107% | 112% | 107%
CC1(C)OCCn2c1nc1c(N3CCOCC3)nc(-c3cnc(N)nc3)nc12 | 47.1% and 53.8% | 55% | 45.7% | 36% | 27.3% | 23.9% | 11.2% | 19.6%
Cc1cccc(-c2[nH]c(C(C)(C)C)nc2-c2ccc3c(c2)OCO3)n1 | 63.9% and 60.2% | 47.6% | 61.4% | 63.3% | 84.9% | 83.8% | 52.6% | 50%
CCCNC[C@]1(O)[C@H](C)O[C@@H](O[C@H]2[C@H](C)[C@@H](O[C@@H]3O[C@H](C)C[C@H](N(C)C)[C@H]3O)[C@](C)(O)C[C@@H](C)CN[C@H](C)[C@@H](O)[C@](C)(O)[C@@H](CC)OC(=O)[C@@H]2C)C[C@@]1(C)OC [Tulathromycin A] | 101% and 105% | 104% | 101% | 107% | 100% | 106% | 99.9% | 99%
O=C(NO)c1cnc(NC2(c3ccccc3)CC2)nc1 | 8.09% and 28.4% | 35.4% | 3.94% | 3.14% | 4.83% | 1.94% | 0.88% | 2.07%
CCCOC(C(=O)OC1CCN(C)CC1)(c1ccccc1)c1ccccc1 [Propiverine hydrochloride] | 80.6% and 87.8% | 88.2% | 68.5% | 79.1% | 75.2% | 85.2% | 72.1% | 64.2%
Cc1cc(C)nc(NS(=O)(=O)c2ccc(NC(=S)NC(=O)COc3ccc(Br)cc3Cl)cc2)n1 | 91.4% and 83.1% | 85.5% | 82.3% | 90.7% | 83.5% | 91.1% | 88.6% | 84.6%
CC(=O)[C@H]1CC[C@H]2[C@@H]3CCC4=CC(=O)CC[C@]4(C)[C@H]3CC[C@]12C [Progesterone (Prometrium)] | 78% and 87.7% | 81.7% | 60.7% | 38.8% | 75% | 78.8% | 54.5% | 59.9%
NC(=O)Cc1cccc(C(=O)c2ccccc2)c1N [Nepafenac] | 96.5% and 95.7% | 91.7% | 93.8% | 93.8% | 95.4% | 96.5% | 87.7% | 92.4%
CC(=O)NC(CC(C)C)C(=O)O (stereo not drawn) [Acetylleucine] | 91.4% and 98.5% | 97% | 103% | 93.4% | 101% | 94.8% | 92.2% | 95.4%
Cc1cc(/N=N/c2ccc(S(=O)(=O)Nc3ccccn3)cc2)c(N)cc1O | 76.8% and 80.2% | 79.7% | 56.9% | 53.3% | 36.3% | 34.8% | 26.2% | 48.7%
CCCC[S+]([O-])c1sc2nc(-c3cccs3)cc(-c3ccccc3)c2c1N (stereo not drawn) | 94.5% and 97% | 92.9% | 95% | 109% | 103% | 99.4% | 98.7% | 98.8%
O=C(c1ccccc1)c1ccc2nc(NC(=O)c3csc(C4CCN(c5ncnc6ccsc56)CC4)n3)[nH]c2c1 | 45.4% and 37.5% | 39.3% | 41.3% | 37.5% | 34.2% | 26.5% | 26.2% | 25%
CC(C)OC(=O)OCOP(=O)(CO[C@H](C)Cn1cnc2c(N)ncnc21)OCOC(=O)OC(C)C [Tenofovir Disoproxil Fumarate] | 92.9% and 94.9% | 82.2% | 79.8% | 79.2% | 34.7% | 28.4% | 14.3% | 22.9%
